# The panel holds about 83,000 compounds, 20% with a hit somewhere; the sample as a whole holds those more often.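 For each line, cells grew in 96-well plates with the test compound present at a single concentration for 48 hours.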 Unmarked numbers belong to inactive results. Active and inactive are the calls of the source. Rule for the calls: active = growth percent below 10; inactive = the rest.
# Tests used:
# Assay in all cases: NCI-60 one-dose screen, 48 h (100 = growth as untreated, 0 = no growth, -100 = all killed)
# Settings in all cases: 10 µM unless noted
# T-47D breast = test system: T-47D breast
# BT-549 breast = test system: BT-549 breast
# MDA-MB-435 melanoma = test system: MDA-MB-435 melanoma
# SW-620 colon = test system: SW-620 colon
# MCF7 breast = test system: MCF7 breast
# HCT-116 colon = test system: HCT-116 colon
# HCC-2998 colon = test system: HCC-2998 colon
# KM12 colon = test system: KM12 colon
SMILES,growth (T-47D breast),growth (BT-549 breast),growth (MDA-MB-435 melanoma),growth (SW-620 colon),growth (MCF7 breast),growth (HCT-116 colon),growth (HCC-2998 colon),growth (KM12 colon)
CN(C)CCCNC(=O)c1cncnc1Nc1ccc(OCc2cccc(F)c2)c(Cl)c1,-17% (active),53.6%,-88.6% (active),-67.7% (active),-44% (active),-82% (active),6.05% (active),-32.1% (active)
COC(=O)c1c2c(c(C)[n+]([O-])c1C)C(=O)C(NCc1cccc(Cl)c1)=CC2=O,6% (active),49.3%,-68.5% (active),7.1% (active),-36% (active),1.18% (active),15.3%,17.7%
CN1CCN(Cc2ccc(NC(=O)c3cncc(C#Cc4cnc(N)c5ncccc45)c3)cc2C(F)(F)F)CC1,35.9%,34.1%,-64.7% (active),-16.9% (active),-74.2% (active),-63.8% (active),16.3%,5.04% (active)
Fc1cccc(-c2ccc3c(c2)C2(CCNCC2)CN3)c1,78.9%,93.1%,108%,106%,92.5%,94.3%,99.4%,102%
C#COc1cccc(Nc2ncnc3cc(NC(=O)[C@@H](C)Cl)ccc23)c1,-1.06% [6.25 µM] (active),22.2% [6.25 µM],-58.4% [6.25 µM] (active),20.4% [6.25 µM],11.6% [6.25 µM],9.6% [6.25 µM] (active),15.2% [6.25 µM],14.8% [6.25 µM]
O=C1c2ccccc2C(=O)C1c1ccc(Br)cc1,108%,101%,97.9%,99.9%,87.7%,92.4%,98%,107%
O=c1cc(-c2ccccc2)[nH]c2ncc(-c3ccc(F)cc3)n12,74.3%,64.1%,-12% (active),40.3%,57.8%,51.3%,75.6%,44.4%
Cc1cccc(Oc2ccc(Nc3ncnc4ccc(NC(=O)CN5CCN(C)CC5)cc34)cc2Cl)c1,7.58% (active),70.3%,-67.8% (active),3.68% (active),7.21% (active),12.3%,19.3%,30.7%
Cc1ccc(-c2nc(-c3cn(C)c4ncccc34)cs2)cc1,-3.08% [100 µM] (active),-42.1% [100 µM] (active),-39.5% [100 µM] (active),-11.6% [100 µM] (active),-18% [100 µM] (active),-73.1% [100 µM] (active),-67.9% [100 µM] (active),-55.5% [100 µM] (active)
O=C(NNc1cnccn1)c1nc2cc(F)ccc2n2cccc12,20%,32%,24.5%,19.6%,5.93% (active),5.5% (active),35.7%,18.5%
CC(=O)c1ccc(Nc2nccc(-c3ccc4ccccc4c3)n2)cc1,88.1%,101%,69.1%,98.6%,75.8%,104%,104%,81.8%
O=C(Cc1cccc(OC(F)(F)F)c1)Nc1ccc(CCCCc2nnc(NC(=O)Cc3ccccn3)s2)nn1,30.3%,48.7%,85.1%,100%,79.7%,40%,91%,69.4%
CCCC(CC)(C(=O)Nc1ccc2nc(C)cc(N)c2c1)C(=O)Nc1ccc2nc(C)cc(N)c2c1,106%,101%,108%,112%,102%,85.2%,111%,109%
CN1CCN(C(=O)C(C)(C)c2ccc(C(=O)Nc3cn4cc(-c5ccncc5)ccc4n3)cc2)CC1,3.75% (active),7.86% (active),14.2%,11.1%,-0.0814% (active),5.31% (active),13.9%,7.82% (active)
CCOC(=O)c1nn(CC(O)c2ccccc2)c(NC(=O)Nc2cccc(F)c2)c1C (stereo not given),90.1%,101%,99.9%,95.9%,91.3%,96.4%,98.3%,104%
CCN1C(=O)N(CC)C2C1NN=c1s/c(=C3\C(=O)N(CC(C)C)c4ccccc43)c(=O)n12 (stereo not given),73.8%,17.5%,-16.4% (active),33.9%,15.1%,11.9%,13.8%,20.9%
FC(F)(F)Oc1cccc(-c2cnc3ccc(-c4ccncc4)nn23)c1,-0.156% (active),25.2%,12.3%,23.2%,10.7%,10.8%,32.5%,8.63% (active)
CN1CCN(Cc2ccc(NC(=O)c3cncc(C#Cc4cnc5ccc(Cl)nn45)c3)cc2C(F)(F)F)CC1,10.4%,-6.27% (active),-10.4% (active),-2.63% (active),-2.36% (active),-12.6% (active),-24.4% (active),-0.151% (active)
CN1CCN(CC(=O)Nc2ccc3ncnc(Nc4ccc(Oc5cccc(C(F)(F)F)c5)c(Cl)c4)c3c2)CC1,44.4%,73.1%,-86% (active),-68% (active),-51.3% (active),6.69% (active),-5.89% (active),23.5%
Cc1ccc(-c2nc(/C=C3/C(=O)Nc4ccc(F)cc43)c3ccccn23)cc1,100%,111%,86.7%,44.3%,35.5%,55%,95%,81.7%
Cc1ccc(/C=C/C(=O)c2ccc(-n3cc(CN4CCN(c5cc6c(cc5F)c(=O)c(C(=O)O)cn6C5CC5)CC4)nn3)cc2)cc1,86.7%,73.7%,77.4%,98.4%,59.2%,8.04% (active),92.4%,84.1%
CCN(CC)CCN1C(=O)c2c(c(C)c3c(oc4ccc(OC)cc43)c2C)C1=O,110%,116%,104%,92.2%,94.8%,83.7%,100%,99.5%
COc1cc(OC)c2sc(-c3ccc(-n4cncc4-c4cc(OC)c(OC)c(OC)c4)cc3)nc2c1,32.4%,45.1%,35.2%,56.6%,49.8%,48.6%,95.3%,52.4%
N#Cc1c(-c2ccccc2)nc(SCc2nnc(-c3ccc(Cl)cc3)o2)[nH]c1=O,53.8%,76.3%,109%,100%,91.3%,83.9%,103%,102%
O=C1c2cccc3cccc(c23)C(=O)N1C/C=C/c1ccc2c3c(cccc13)C(=O)N(CCO)C2=O,76.7%,40.3%,94.4%,81.8%,80.1%,76%,85.7%,76.2%
C/C(=N\O)c1ccc(NC(=O)CSc2nnc(-c3cc(-c4ccc(S(N)(=O)=O)cc4)nc4ccccc34)n2-c2ccccc2)cc1,36.6%,67.9%,69.5%,74.7%,44.6%,53.2%,87.5%,65%
CCO/C=N/C1=C(C#N)C(c2ccc(F)cc2)c2sc3c(F)cccc3c2O1 (stereo not given),40.6%,48.5%,-23.7% (active),20.6%,15.7%,39%,77%,32.5%
Cc1c(CN)cc(-c2ccc(Cl)cc2)n1-c1ccccc1,52.5%,74.9%,97.1%,89.4%,75.1%,67.3%,107%,99.9%
C=C(C)[C@@H]1CC[C@]2(C(N)=O)CC[C@]3(C)[C@H](CC[C@@H]4[C@@]5(C)CC[C@H](OCCC#N)C(C)(C)[C@@H]5CC[C@]43C)[C@@H]12,72.3%,97.8%,89.1%,87%,86.7%,91%,110%,89.2%
Cc1cc(Nc2ccc(C(=O)N3CCCC3)cc2)nc(NCCCNc2ccnc3cc(Cl)ccc23)n1,77.8%,84.6%,79.6%,95.9%,51.6%,54.5%,80.9%,87.4%
